PubChem BioAssay (NCI)
About 83,000 compounds went through this panel and 20% of them were active in at least one assay; those are over-represented in the sample as a whole.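 Method: cells in 96-well plates; compound added at one concentration; 48 h incubation; percent growth measured; values under 10 scored active.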 Activity calls are given as the source filed them.

How the values were obtained:
Test in all cases: NCI-60 one-dose screen, 48 h (100 = growth as untreated, 0 = no growth, -100 = all killed)
Settings in all cases: 10 µM unless noted
NCI-H23 lung = system: NCI-H23 lung
NCI-H226 lung = system: NCI-H226 lung
NCI-H322M lung = system: NCI-H322M lung
HOP-62 NSCLC = system: HOP-62 NSCLC
NCI-H460 lung = system: NCI-H460 lung
HOP-92 NSCLC = system: HOP-92 NSCLC
NCI-H522 lung = system: NCI-H522 lung
A549/ATCC NSCLC = system: A549/ATCC NSCLC
786-0 renal = system: 786-0 renal
COLO 205 colon = system: COLO 205 colon
DU-145 prostate = system: DU-145 prostate
K-562 leukemia = system: K-562 leukemia
MALME-3M melanoma = system: MALME-3M melanoma
MDA-MB-231 breast = system: MDA-MB-231 breast
RXF 393 renal = system: RXF 393 renal
SF-268 CNS = system: SF-268 CNS
SF-295 CNS = system: SF-295 CNS
SF-539 CNS = system: SF-539 CNS
UACC-257 melanoma = system: UACC-257 melanoma
M14 melanoma = system: M14 melanoma

Measured: growth

CCc1cc2c(cc1N1CCC(N3CCOCC3)CC1)C(C)(C)c1[nH]c3cc(C#N)ccc3c1C2=O
inactive: NCI-H23 lung 14.5% | DU-145 prostate 10.1%
active: NCI-H226 lung -35% | NCI-H322M lung -12.5% | HOP-62 NSCLC -61.7% | NCI-H460 lung 1.34% | HOP-92 NSCLC -10.9% | NCI-H522 lung -38.5% | A549/ATCC NSCLC 7.92% | 786-0 renal -45.7% | COLO 205 colon -42.5% | K-562 leukemia 2.08% | MALME-3M melanoma -27.4% | MDA-MB-231 breast -7.59% | RXF 393 renal -1.05% | SF-268 CNS -2.19% | SF-295 CNS -3.18% | SF-539 CNS -71.8% | UACC-257 melanoma -20% | M14 melanoma -26.1%

N[C@@H]1CCCN(c2c(/C=C3\SC(=O)NC3=O)cccc2-c2ccccc2)C1
active: HOP-62 NSCLC 1.79% | SF-295 CNS 5.44% | SF-539 CNS -24.7%
inactive: NCI-H23 lung 66% | NCI-H226 lung 59.1% | NCI-H322M lung 64.3% | NCI-H460 lung 75.9% | HOP-92 NSCLC 27.9% | NCI-H522 lung 49.7% | A549/ATCC NSCLC 52.6% | 786-0 renal 82.8% | COLO 205 colon 45.4% | DU-145 prostate 70.4% | K-562 leukemia 33.1% | MALME-3M melanoma 55.6% | MDA-MB-231 breast 55.8% | RXF 393 renal 54.6% | SF-268 CNS 43% | UACC-257 melanoma 44.7% | M14 melanoma 54.3%

Cc1cc(C(=O)NOCCO)c(Nc2ccc(I)cc2F)n(C)c1=O
active: HOP-92 NSCLC -21.5% | COLO 205 colon 4.04% | MALME-3M melanoma -4.71% | UACC-257 melanoma -19.6% | M14 melanoma 7.71%
inactive: NCI-H23 lung 25.9% | NCI-H226 lung 71.2% | NCI-H322M lung 19.8% | HOP-62 NSCLC 38.9% | NCI-H460 lung 66.6% | NCI-H522 lung 55% | A549/ATCC NSCLC 32.8% | 786-0 renal 71.3% | DU-145 prostate 69.8% | K-562 leukemia 34.2% | MDA-MB-231 breast 40.7% | RXF 393 renal 27.3% | SF-268 CNS 78.9% | SF-295 CNS 84% | SF-539 CNS 60.8%

O=C(Nc1ccc(-c2ccnc(Nc3ccc(N4CCOCC4)cc3)n2)cc1)[C@@H]1CCCN1
inactive: NCI-H23 lung 65.6% | NCI-H226 lung 48.6% | NCI-H322M lung 67.6% | HOP-62 NSCLC 33.6% | NCI-H460 lung 50.7% | HOP-92 NSCLC 50.2% | NCI-H522 lung 48.3% | A549/ATCC NSCLC 45% | 786-0 renal 40.3% | COLO 205 colon 44.6% | DU-145 prostate 67.1% | K-562 leukemia 16% | MALME-3M melanoma 71.5% | MDA-MB-231 breast 48.6% | SF-268 CNS 55.6% | SF-295 CNS 35.9% | SF-539 CNS 25.3% | UACC-257 melanoma 16.8% | M14 melanoma 51.7%
active: RXF 393 renal 5.11%

N#Cc1c(-c2ccc(Cl)cc2)csc1NC(=O)Nc1cccc(C(F)(F)F)c1
inactive: NCI-H226 lung 17.6% | NCI-H322M lung 31.5% | HOP-62 NSCLC 18.4% | A549/ATCC NSCLC 11.4% | 786-0 renal 22.9% | DU-145 prostate 16.9% | MALME-3M melanoma 14.8% | RXF 393 renal 59.5% | SF-268 CNS 27.9% | SF-539 CNS 37.9% | UACC-257 melanoma 27.8% | M14 melanoma 20.4%
active: NCI-H23 lung -8.85% | NCI-H460 lung 5.61% | HOP-92 NSCLC -4.85% | NCI-H522 lung -9.41% | COLO 205 colon -0.881% | K-562 leukemia 9.25% | MDA-MB-231 breast -0.969% | SF-295 CNS 3.47%

COc1cc(Nc2ncc(F)c(Nc3ccc4c(n3)N(COP(=O)(O)O)C(=O)C(C)(C)O4)n2)cc(OC)c1OC
active: NCI-H226 lung -14.6% | HOP-62 NSCLC 2.67% | HOP-92 NSCLC -39.5% | NCI-H522 lung -28.5% | A549/ATCC NSCLC 0.294% | 786-0 renal -23.8% | COLO 205 colon -22.8% | RXF 393 renal -79.9% | SF-268 CNS 7.3% | SF-539 CNS -70.1%
inactive: NCI-H23 lung 29.7% | NCI-H322M lung 20.6% | NCI-H460 lung 25.4% | DU-145 prostate 30.9% | K-562 leukemia 32.3% | MALME-3M melanoma 53.1% | MDA-MB-231 breast 15.9% | SF-295 CNS 15.5% | UACC-257 melanoma 66.2% | M14 melanoma 39%

N#Cc1ccc(-n2nnc3ccccc32)cc1C#N
inactive: NCI-H23 lung 94% | NCI-H226 lung 96.7% | NCI-H322M lung 111% | HOP-62 NSCLC 94.6% | NCI-H460 lung 107% | HOP-92 NSCLC 103% | NCI-H522 lung 88.1% | A549/ATCC NSCLC 87.2% | 786-0 renal 99.5% | COLO 205 colon 104% | DU-145 prostate 93.5% | K-562 leukemia 93% | MALME-3M melanoma 96.6% | MDA-MB-231 breast 111% | RXF 393 renal 100% | SF-268 CNS 105% | SF-295 CNS 91.5% | SF-539 CNS 101% | UACC-257 melanoma 89.4% | M14 melanoma 106%
